Inconclusive results are not listed. Active and inactive are the calls of the source. Unless noted, the call rests on the fitted dose curve; in most records, active means well fitted curve in the direction sought with a large enough effect in the repeat runs; inconclusive means weak or mixed curves; inactive means no such curve, though single readings can be large; an effect the other way counts as inactive or inconclusive.
Tests used:
[1] = target: Thyrotropin receptor (Homo sapiens) (UniProt P16473); assay: qHTS assay to identify small molecule agonists of the thyroid stimulating hormone receptor (TSHR) signaling pathway (AID 1224843; calls by dose curve; further: nearly all actives have a fitted effect of over 45% in size)
Sequence of Thyrotropin receptor (Homo sapiens) (P16473 whole entry, looked up): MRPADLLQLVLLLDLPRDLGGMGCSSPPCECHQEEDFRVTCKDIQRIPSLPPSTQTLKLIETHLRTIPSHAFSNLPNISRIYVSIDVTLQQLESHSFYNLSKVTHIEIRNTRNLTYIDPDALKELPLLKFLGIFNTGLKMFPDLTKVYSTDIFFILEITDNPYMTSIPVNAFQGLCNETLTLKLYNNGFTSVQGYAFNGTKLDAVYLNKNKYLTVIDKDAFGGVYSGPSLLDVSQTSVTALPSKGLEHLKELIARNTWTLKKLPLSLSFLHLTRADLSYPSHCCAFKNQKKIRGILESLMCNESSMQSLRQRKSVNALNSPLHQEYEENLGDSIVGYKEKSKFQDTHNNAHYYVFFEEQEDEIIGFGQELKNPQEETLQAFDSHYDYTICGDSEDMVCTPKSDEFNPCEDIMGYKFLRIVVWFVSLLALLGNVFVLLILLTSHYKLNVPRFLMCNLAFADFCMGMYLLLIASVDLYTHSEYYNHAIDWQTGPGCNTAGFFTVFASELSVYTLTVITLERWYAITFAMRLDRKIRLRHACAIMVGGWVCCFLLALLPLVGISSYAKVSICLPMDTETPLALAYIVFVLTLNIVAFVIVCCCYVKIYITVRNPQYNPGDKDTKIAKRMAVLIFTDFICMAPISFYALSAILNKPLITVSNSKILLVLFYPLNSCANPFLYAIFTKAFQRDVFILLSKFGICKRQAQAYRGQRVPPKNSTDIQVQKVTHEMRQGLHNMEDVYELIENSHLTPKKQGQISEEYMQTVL
Procedure, shortened: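 Agonist activity read as cAMP rise via d2/cryptate HTRF competition, 1 h room-temperature detection, in HEK293 cells expressing TSHR. Fifteen-point titrations, each run in triplicate, with a 30 min room-temperature incubation beforehand.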

[2] = qHTS assay to identify small molecule agonists of the hypoxia (HIF-1) signaling pathway (AID 1224846; active means well fitted activation curve with a large enough effect in the signal ratio in the repeat runs, not every such curve was filed as active; the % refers to the signal ratio)
Procedure, shortened: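 ME-180 HRE-bla reporter cells; compounds in DMSO, 17 h at 37C; read-out beta-lactamase via CCF4-AM FRET.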

[3] = qHTS assay to identify small molecule agonists of H2AX - cell viability counter screen (AID 1224847; calls by dose curve;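 further: wild-type CHO-K1 cells; top concentration of the series differs between compounds; nearly all actives have a fitted effect of over 30% in size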)
Procedure, shortened: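 After overnight plating of 1000 CHO-K1 cells per well, a 15-concentration compound series was applied for 3 hr at 37C. Luminescence from CellTiter-Glo, read following 30 min at room temperature, reflected cell viability.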

[4] = qHTS assay to identify small molecule antagonists of the estrogen related receptor (ERR) signaling pathway from Tox21 library (AID 1224848); further: nearly all actives have a fitted effect of over 50% in size
Procedure, shortened: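 Luciferase luminescence (ONE-Glo, 30 min room temperature) was the read-out. Cells of the NTP-supplied ERR line, 2,000 per well, were given 6 h at 37 C before compound addition in DMSO and 18 h exposure at 37 C.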

[5] = qHTS assay to identify small molecule agonists of the estrogen related receptor (ERR) signaling pathway from Tox21 library (AID 1224849; calls by dose curve; further: nearly all actives have a fitted effect of over 15% in size); details: ERR reporter cell line, ONE-Glo luciferase, 18 h; at 92.4 µM (top of the series) unless noted
Procedure, shortened: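 Luciferase activity in ERR pathway reporter cells served as the agonist readout; exposure lasted 18 h at 37 C, with ONE-Glo detection after 30 min at room temperature.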

[6] = qHTS RealTime-Glo MT Cell Viability Assay in HepG2 cells - 24 hour (AID 1224867); further: nearly all actives have a fitted effect of over 50% in size
Procedure, shortened: (§1)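 HepG2 cells were seeded at 600 cells/well together with NanoLuc luciferase and a cell-permeant prosubstrate, preincubated 5 h at 37 C/5% CO2, then pin-dosed with compounds in DMSO. Nonlytic luminescence from viable cells was read at each time point.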

[7] = qHTS RealTime-Glo MT Cell Viability Assay in HEK293 cells - 32 hour (AID 1224868); further: top concentration of the series differs between compounds; nearly all actives have a fitted effect of over 50% in size
Procedure, shortened: (§2)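 HEK293 cells were seeded at 600 cells/well together with NanoLuc luciferase and cell-permeant prosubstrate, preincubated 5 h at 37 C/5% CO2, then given compound in DMSO by pintool. Luminescence from viable-cell prosubstrate reduction was read repeatedly over 40 h.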

[8] = A CellTox Green Cytotoxicity Assay to monitor cytotoxicity in HEK293 cells - 0 hour (AID 1224869); further: nearly all actives have a fitted effect of over 50% in size
Procedure, shortened: (§3)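 Real-time, in one plate: 600 HEK293 cells/well with dead-cell DNA dye, pinned compound after 5 h, 37 C incubation over 40 h; viable cells give no appreciable fluorescence.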

[9] = qHTS RealTime-Glo MT Cell Viability Assay in HepG2 cells - 40 hour (AID 1224870); further: nearly all actives have a fitted effect of over 50% in size
Procedure, shortened: (§4)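 Real-time viability: cells seeded at 600 per well together with NanoLuc and cell-permeant prosubstrate, compounds added after 5 h incubation. Luminescence tracked at 0, 8, 16, 24, 32 and 40 h of exposure.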

[10] = A CellTox Green Cytotoxicity Assay to monitor cytotoxicity in HEK293 cells - 40 hour (AID 1224871); further: nearly all actives have a fitted effect of over 45% in size
Procedure, shortened: as §3

[11] = qHTS RealTime-Glo MT Cell Viability Assay in HEK293 cells - 16 hour (AID 1224872)
Procedure, shortened: as §2

[12] = qHTS RealTime-Glo MT Cell Viability Assay in HepG2 cells - 8 hour (AID 1224873); further: nearly all actives have a fitted effect of over 55% in size
Procedure, shortened: as §4

[13] = A CellTox Green Cytotoxicity Assay to monitor cytotoxicity in HEK293 cells - 24 hour (AID 1224875); further: nearly all actives have a fitted effect of over 45% in size
Procedure, shortened: as §3

[14] = A CellTox Green Cytotoxicity Assay to monitor cytotoxicity in HepG2 cells - 16 hour (AID 1224876); further: nearly all actives have a fitted effect of over 45% in size
Procedure, shortened: (§5)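 Cytotoxicity was tracked as dead-cell DNA fluorescence in HepG2 cells treated with test compounds at 37 C; each time-point value comes from one kinetic series spanning 0, 8, 16, 24, 32 and 40 h.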

[15] = qHTS RealTime-Glo MT Cell Viability Assay in HepG2 cells - 32 hour (AID 1224877); further: nearly all actives have a fitted effect of over 55% in size
Procedure, shortened: as §1

[16] = A CellTox Green Cytotoxicity Assay to monitor cytotoxicity in HepG2 cells - 24 hour (AID 1224878); further: nearly all actives have a fitted effect of over 45% in size
Procedure, shortened: as §5

[17] = A CellTox Green Cytotoxicity Assay to monitor cytotoxicity in HepG2 cells - 40 hour (AID 1224879); further: nearly all actives have a fitted effect of over 40% in size
Procedure, shortened: as §5

[18] = qHTS RealTime-Glo MT Cell Viability Assay in HEK293 cells - 40 hour (AID 1224874); details: RealTime-Glo luminescence; max response: active compounds read low; further: nearly all actives have a fitted effect of over 50% in size
Procedure, shortened: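 Kinetic, non-lysing viability readout. Seed HEK293 (600/well) with reagent, incubate 5 h at 37 C/5% CO2, pin 23 nL compound in DMSO, incubate at 37 C, read luminescence at 0, 8, 16, 24, 32, 40 h.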

[19] = qHTS assay to identify small molecule agonists of H2AX (AID 1224845; active means well fitted activation curve with a large enough effect in the signal ratio in the repeat runs, not every such curve was filed as active; the % refers to the signal ratio)
Procedure, shortened: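 Phospho-H2AX Ser139 measured by HTRF (ex 320 nm; em 665 and 620 nm) after 24 hr antibody incubation. Compounds, 15 concentrations, 0.76% DMSO, were applied to CHO-K1 cells for 3hr at 37C before lysis.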

[20] = qHTS assay to identify small molecule agonists of the hypoxia (HIF-1) signaling pathway - cell viability counter screen (AID 1224844; calls by dose curve; further: nearly all actives have a fitted effect of over 50% in size)
Procedure, shortened: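 In this counter screen, HRE-bla ME-180 cell viability after 17 hrs of compound exposure at 37C was read by CellTiter-Glo luminescence, multiplexed with the beta-lactamase reporter measurement.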
On the % scale 0 is the no-effect control and ±100 the full control effect.

COc1ccc(COC=O)cc1
inactive: outcome [1] | outcome [2] | Potency [3] | Potency [4] | activity change, positive = activation [5] -0.945% | outcome [6] | Potency [7] | Potency [8] | Potency [9] | Potency [10] | Potency [11] | outcome [12] | Potency [13] | Potency [14] | Potency [15] | Potency [16] | Potency [17]

CCCCCN(CCCCC)C(=O)C(CCC(=O)O)NC(=O)c1ccc(Cl)c(Cl)c1 (configuration not stated)
inactive: outcome [1] | Potency [3] | outcome [6] | Potency [7] | Potency [8] | Potency [10] | Potency [11] | outcome [12] | max response [18] -6.43% | Potency [13] | Potency [14] | Potency [15] | Potency [16] | Potency [17]

CCCC(=O)O[C@]1(C(=O)CCl)[C@@H](C)C[C@H]2[C@@H]3CCC4=CC(=O)C=C[C@]4(C)[C@@]3(F)C(=O)C[C@@]21C
inactive: outcome [1] | outcome [19] | Potency [3] | outcome [6] | Potency [7] | Potency [8] | Potency [9] | Potency [10] | Potency [11] | outcome [12] | max response [18] -19.8% | Potency [13] | Potency [14] | Potency [15] | Potency [16] | Potency [17]

C[C@H]1O[C@@H](n2cc(F)c(=O)[nH]c2=O)[C@H](O)[C@@H]1O
inactive: outcome [1] | outcome [19] | Potency [3] | Potency [4] | activity change, positive = activation [5] 2.35% [at 42.5 µM] | outcome [6] | Potency [7] | Potency [9] | Potency [10] | outcome [12] | max response [18] 0.654% | Potency [13] | Potency [14] | Potency [15] | Potency [16] | Potency [17]

NCC[C@H](O)C(=O)N[C@@H]1C[C@H](N)[C@@H](O[C@H]2O[C@H](CN)[C@@H](O)[C@H](O)[C@H]2O)[C@H](O)[C@H]1O[C@H]1O[C@H](CO)[C@@H](O)[C@H](N)[C@H]1O
inactive: activation [1] -3.02% [at 0.349 µM] | activation (H2AX phosphorylation) [19] 0.216% [at 0.582 µM] | activity change, negative = cytotoxicity [3] 2.46% [at 0.582 µM] | activity change, negative = cytotoxicity [6] 1.55% [at 0.29 µM] | activity change, negative = cytotoxic [7] 4.99% [at 0.29 µM] | cytotoxicity [8] -5.15% [at 0.29 µM] | activity change, negative = cytotoxic [9] -0.912% [at 0.29 µM] | cytotoxicity increase [10] -3.46% [at 0.29 µM] | activity change, negative = cytotoxicity [11] -0.0333% [at 0.29 µM] | viability change, negative = cytotoxic [12] -0.5% [at 0.29 µM] | max response [18] 5.14% | activity change [13] 2.36% [at 0.29 µM, active compounds read high] | cytotoxicity increase [14] -3.16% [at 0.29 µM] | activity change, negative = cytotoxic [15] -1.54% [at 0.29 µM] | cytotoxicity [16] -1.2% [at 0.29 µM] | cytotoxicity increase [17] -4.11% [at 0.29 µM]

NS(=O)(=O)c1cc2c(cc1C(F)(F)F)NC(Cc1ccccc1)NS2(=O)=O (configuration not stated)
inactive: outcome [1] | outcome [19] | Potency [3] | outcome [6] | Potency [7] | Potency [8] | Potency [9] | Potency [10] | Potency [11] | outcome [12] | max response [18] -7.67% | Potency [13] | Potency [14] | Potency [15] | Potency [16] | Potency [17]

Nc1cc(N)cc(C(=O)O)c1
inactive: outcome [1] | outcome [2] | Potency [3] | outcome [6] | Potency [7] | Potency [8] | Potency [9] | Potency [10] | outcome [12] | max response [18] 8.18% | Potency [13] | Potency [14] | Potency [16] | Potency [17]

CCCCCCOC(=O)c1ccccc1O
inactive: Potency [20] | outcome [19] | outcome [2] | Potency [3] | Potency [4] | activity change, positive = activation [5] 8.56% | outcome [6] | Potency [7] | Potency [8] | Potency [9] | Potency [10] | Potency [11] | outcome [12] | max response [18] -8.04% | Potency [13] | Potency [14] | Potency [15] | Potency [16] | Potency [17]

CC(=O)N[C@@H](CCC(N)=O)C(=O)O
inactive: Potency [20] | outcome [19] | outcome [2] | Potency [3] | outcome [6] | Potency [7] | Potency [8] | Potency [9] | Potency [10] | outcome [12] | max response [18] -1.52% | Potency [13] | Potency [14] | Potency [15] | Potency [16] | Potency [17]

COCc1ccc(COC)cc1
inactive: Potency [20] | outcome [19] | outcome [2] | Potency [3] | outcome [6] | Potency [7] | Potency [8] | Potency [9] | Potency [10] | Potency [11] | outcome [12] | max response [18] 4.98% | Potency [13] | Potency [14] | Potency [15] | Potency [16] | Potency [17]

COC(=O)CCCC(=O)O
inactive: outcome [1] | outcome [19] | outcome [6] | Potency [7] | Potency [8] | Potency [10] | Potency [11] | outcome [12] | max response [18] 10.9% | Potency [13] | Potency [14] | Potency [16] | Potency [17]

CC(C)(O)c1ccccc1
inactive: Potency [20] | outcome [19] | outcome [2] | Potency [3] | Potency [4] | outcome [6] | Potency [7] | Potency [8] | Potency [9] | Potency [10] | Potency [11] | max response [18] -10.8% | Potency [13] | Potency [14] | Potency [15] | Potency [16] | Potency [17]

COc1cc(O)cc(O)c1
inactive: outcome [1] | outcome [2] | Potency [3] | outcome [6] | Potency [7] | Potency [8] | Potency [9] | Potency [10] | Potency [11] | outcome [12] | max response [18] 2.03% | Potency [13] | Potency [14] | Potency [15] | Potency [16] | Potency [17]

COC(=O)C1=C(C)NC(C)=C(C(=O)OCC(C)=O)C1c1ccccc1[N+](=O)[O-] (configuration not stated)
inactive: Potency [20] | outcome [19] | outcome [2] | Potency [3] | Potency [4] | activity change, positive = activation [5] -8.69% [at 42.5 µM] | outcome [6] | Potency [7] | Potency [8] | Potency [9] | Potency [10] | max response [18] -9.05% | Potency [14] | Potency [16] | Potency [17]

Oc1cc(O)c2c(c1)O[C@H](c1ccc(O)c(O)c1)[C@H](O)C2
inactive: outcome [1] | Potency [3] | outcome [6] | Potency [7] | Potency [8] | Potency [9] | Potency [10] | Potency [11] | outcome [12] | max response [18] 0.448% | Potency [13] | Potency [14] | Potency [15] | Potency [16] | Potency [17]

Source: PubChem BioAssay (Tox21)
